Source: PubChem
HP1b chromo inh: HTS for Inhibitors of HP1-beta Chromodomain Interactions with Methylated Histone Tails; Chromobox protein homolog 1 (Homo sapiens), P83916; 390,000 compounds, 0.56% hits; AlphaScreen HP1-beta / biotin-H3K9me3 peptide binding; Potency, µM (titrated, usually from 114 µM), for the others: top-dose activity change, negative = inhibition, hits mostly inhibitors; note: nearly all actives have a fitted effect of over 70% in size
Target sequence (P83916 whole entry, looked up): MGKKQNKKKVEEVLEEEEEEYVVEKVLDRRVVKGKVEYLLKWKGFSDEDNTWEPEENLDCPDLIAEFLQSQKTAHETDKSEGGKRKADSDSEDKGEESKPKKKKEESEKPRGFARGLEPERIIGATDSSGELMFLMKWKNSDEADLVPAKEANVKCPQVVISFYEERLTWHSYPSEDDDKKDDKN
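AlphaScreen: HP1-beta (50 nM) preformed 30 min with biotin-H3(1-18)K9me3 peptide (50 nM) in PBS pH 7.4, 0.01% Tween-20. Compound added for 30 min at RT, then streptavidin donor/nickel chelate acceptor beads (10 ug/mL) for 30 min.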
G9a inh: qHTS Assay for Inhibitors of Histone Lysine Methyltransferase G9a; Histone-lysine N-methyltransferase EHMT2 (Homo sapiens), Q96KQ7; G9a H3K9 monomethylation, AlphaScreen, 2 h; Potency, µM (titrated, usually from 102 µM), without a hit: top-dose activity, negative = inhibition, most hits filed as inhibitors; 350,000 compounds, 8.8% hits; AID 504332, 2011; note: % is set by controls: 0 for no effect and ±100 for the full control effect; nearly all actives have a fitted effect of over 75% in size
Target sequence (Q96KQ7 913-1193 limits assumed): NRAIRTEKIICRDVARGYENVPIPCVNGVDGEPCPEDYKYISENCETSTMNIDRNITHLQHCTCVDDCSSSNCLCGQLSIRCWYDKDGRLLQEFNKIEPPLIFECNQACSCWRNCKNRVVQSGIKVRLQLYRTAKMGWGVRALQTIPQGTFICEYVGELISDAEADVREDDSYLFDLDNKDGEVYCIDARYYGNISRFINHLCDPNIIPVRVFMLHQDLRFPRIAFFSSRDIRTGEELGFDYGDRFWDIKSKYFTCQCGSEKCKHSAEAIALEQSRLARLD
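Enzyme 20 nM + cpd, 15 min RT; add b-H3K9 pep 500 nM / SAM 20 uM; 2 h RT; anti-H3K9me1 Ab 0.5 ug/mL + SA donor / anti-rabbit acceptor beads 20 ug/mL each, 10 min; AlphaScreen read.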
Sfp inh: qHTS Assay for Inhibitors of Bacillus subtilis Sfp phosphopantetheinyl transferase (PPTase); 4'-phosphopantetheinyl transferase ffp (Bacillus subtilis), Q9F4F7; Biochemical Sfp PPTase activity, qHTS; Potency, µM, inactives show largest response in the series, negative = inhibition, usual class: inhibitors; 310,000 compounds, 3.5% hits;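 note: the enzyme is Sfp with the accession as filed and its product quenches rhodamine fluorescence; 0% = enzyme reaction without inhibitor and -100% = no enzyme wells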
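With Hepes-Na pH 7.6 buffer containing 10 mM MgCl2, Sfp (15 nM) modified BHQ-2-YbbR (12.5 uM) using rhodamine-CoA (5 uM). Two reads 30 minutes apart at 525/598 nm yielded each well's rate.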
JMJD2A Tudor inh: qHTS Assay for Inhibitors of JMJD2A-Tudor Domain; Lysine-specific demethylase 4A (Homo sapiens), O75164; AlphaScreen JMJD2A-Tudor / H3K4me3 peptide binding; Potency, µM (highest dose often 114 µM), inactives show at the top dose activity change, negative = inhibition, actives largely listed as inhibitors; 390,000 compounds, 4.4% hits; note: % is set by controls: 0 for no effect and ±100 for the full control effect; nearly all actives have a fitted effect of over 50% in size
L3MBTL1 block: qHTS Assay for the Inhibitors of L3MBTL1; Lethal(3)malignant brain tumor-like protein 1 (Homo sapiens), Q9Y468; AlphaScreen L3MBTL1–H3K9me1 peptide binding; Potency, µM (series often up to 57.1 µM), for inactives: at the highest dose activity, negative = inhibition, actives largely listed as inhibitors; 230,000 compounds, 0.66% hits; AID 485360, 2010; note: % is set by controls: 0 for no effect and ±100 for the full control effect; nearly all actives have a fitted effect of over 60% in size
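Displacement of a biotinylated histone H3(1-15) peptide monomethylated at Lys9 (75 nM) from L3MBTL1 (50 nM) was measured by AlphaScreen after a 30 min room-temperature compound incubation; cefsulodin titration served as intraplate control.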
BAZ2B block: qHTS Assay for Inhibitors of BAZ2B; Bromodomain adjacent to zinc finger domain protein 2B (Homo sapiens), Q9UIF8; AlphaScreen BAZ2B-H3K14Ac peptide displacement; Potency, µM (top dose mostly 114 µM), for inactives: top-dose activity change, negative = inhibition, hits mostly inhibitors; 360,000 compounds, 4.4% hits; note: % is set by controls: 0 for no effect and ±100 for the full control effect; nearly all actives have a fitted effect of over 60% in size
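AlphaScreen displacement: compounds (up to 110uM) incubated 30 min at room temperature with a preformed 50 nM BAZ2B/50 nM biotinylated H3K14Ac peptide complex in PBS pH 7.4 with Tween-20. Donor and acceptor beads at 10 ug/mL final added, 20 min light-protected before reading.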
Numbers without * were called inactive; ? = inconclusive; · = no result shown; [ ] = dose if it differs, or a comment. Rows were chosen to be rich in hits. Some 12% of all compounds tested hit in one or more screens of this group. Calls come from the whole dose curve; as a rule, active = well fitted curve in the direction sought with a large enough effect; inconclusive = small, poorly fitted or top-dose-only effect, or another doubt; inactive = no such curve, though single readings can be large; an effect the other way counts as inactive or inconclusive. Potency is the fitted concentration of half-maximal effect.

SMILES	HP1b chromo inh	G9a inh	Sfp inh	JMJD2A Tudor inh	L3MBTL1 block	BAZ2B block
O=C(Nc1cccc(C(F)(F)F)c1)c1cc(Br)cc2c1OCC2	16%	-4%	-2%	-7%	1%	0%
O=C(O)/C=C/C(=O)Nc1ccccc1C(=O)Nc1ccccc1	64%	?	79µM*	-16%	·	-35%
FC(F)Sc1ccc(N=C2NN=C(c3ccc4c(c3)OCCO4)CS2)cc1	?	·	0%	-23%	-12%	-7%
O=[N+]([O-])c1ccc2nc(-c3ccncc3)[nH]c2c1	51%	?	6%	-6%	3%	-1%
O=C(COc1cc2oc(=O)c3c(c2cc1Cl)CCC3)NCc1ccccn1	21%	9%[59 µM]	12%	-4%	·	-13%
O=C(Nc1ccccc1)c1cc(-c2ccccc2Cl)no1	-2%	42%	-13%	28µM*	5%	5%
O=C1CSC(c2cccc([N+](=O)[O-])c2)N1c1c(F)cccc1F (stereo not given)	21%	?	-12%	-11%	·	-1%
CCOC(=O)COn1c(-n2nc(C)cc2C)nc2ccccc2c1=O	7%	22%	4%	-6%	·	-1%
COc1ccccc1C(=O)NCCOc1ccc(C(C)(C)C)cc1	78%	71%	4%	24%	4%	14%
COC(=O)c1c(-c2cccs2)csc1NC(=O)COc1ccc(C(C)(C)C)cc1	-17%	4µM*	·	-8%	·	-15%
COc1ccc(OCc2ccc(/C=N\NC(=O)c3sccc3C)o2)cc1	24%	40µM*	19%	-21%	·	-22%
N#Cc1ccc(OC(=O)c2cc(-c3ccc4c(c3)OCCO4)on2)cc1	62%	-8%[59 µM]	·	-5%	·	?
CC(=O)c1ccc(Nc2ncnc3c2oc2ccccc23)cc1	47%	79µM*	-16%	?	5%	?
O=C(CSc1nnc(COc2ccccc2)o1)Nc1cc(C(F)(F)F)ccc1Cl	47%	?	·	12%	·	15%
COc1ccc(N2C(=O)CC(N(CCc3ccc(S(N)(=O)=O)cc3)C(=S)Nc3ccccc3)C2=O)cc1 (stereo not given)	13%	?	17%	-18%[11.4 µM]	·	-37%
C/C(=N\NC(=S)Nc1ccccc1C)C1Cc2ccccc2C(=O)O1 (stereo not given)	11%	50µM*	-11%	-31%	-5%	-26%
Cc1ccc(C)c(S(=O)(=O)NCC(c2ccc3c(c2)OCO3)N2CCOCC2)c1 (stereo not given)	14%	0%	·	-17%	3%	12%
CN=c1scc(-c2ccc(F)cc2)n1/N=C/c1ccc(O)c(O)c1	40µM*	4.5µM*	56µM*	32µM*	·	10µM*
CCOc1cc(-c2cc(-c3ccc(C)o3)nc(N)c2C#N)ccc1O	23%	40µM*	-7%	-12%	·	4%
CCCN(CCC)S(=O)(=O)c1ccc(NC(=O)COc2ccccc2)cc1	24%	24%	16%	-3%	·	5%
O=C1OC(Nc2ccc3c(c2)OCO3)c2ccccc21 (stereo not given)	?	?	56µM*	50µM*	-2%	40µM*
COc1cc(CN2CCCCC2C(=O)Nc2ccc(Oc3ccccc3)nc2)ccc1O (stereo not given)	18%	5.6µM*	4%	-28%	·	-18%
Cc1cc(C(=O)CSc2nnc(-c3ccccc3F)o2)c(C)n1Cc1cccs1	11%	-30%	28µM*	32%	0%	-26%
Cc1cccc(NC(=O)c2ccc(S(=O)(=O)NCc3cccnc3)cc2)c1	16%	6%	6%	-14%	·	-14%
Cc1c(NC(=O)/C(C#N)=C/c2ccccc2)c(=O)n(-c2ccccc2)n1C	13%	71µM*	-4%	2%	·	-10%
SMILES	HP1b chromo inh	G9a inh	Sfp inh	JMJD2A Tudor inh	L3MBTL1 block	BAZ2B block
O=C(Nc1cccc(C(F)(F)F)c1)c1scc2c1OCCO2	3%	1%	9%	50µM*	22%	1%
Cc1cc(C)c(OCC(=O)N(Cc2ccc(N(C)C)cc2)Cc2ccco2)c(C)c1	?	13µM*	·	20µM*	·	8.9µM*
COc1cccc(NC(=S)/C(=C(\[O-])c2ccc(OC(F)F)cc2)[n+]2ccccc2)c1	4%	18µM*	50µM*	-30%	-8%	-31%
CC(CCN1CCN(c2ccccn2)CC1)c1ccccc1 (stereo not given)	?	28µM*	-12%	25µM*	-6%	?
Cc1ccc2ncnc(NCc3ccco3)c2c1	5%[57 µM]	·	·	-5%[57.1 µM]	·	·
CS(=O)(=O)c1sc(C#N)c2c1C(=O)CC(c1ccccc1)C2 (stereo not given)	10%	25µM*	?	-21%	-10%	-38%
Cc1ccc(C2=NS(=O)(=O)N(C)C(C(=O)Nc3ccc(F)cc3F)=C2)cc1	-17%	71µM*	-1%	?	-15%	-12%
C#CCOCCOCCOCCNc1nc(N2CCN(C(=O)[C@H](CCCCN)n3cc([C@@H](N)C(C)CC)nn3)CC2)nc(N2CCN(C(=O)[C@H](CCCCN)n3cc([C@@H](N)CO)nn3)CC2)n1 (stereo not given in full)	·	?	3%	·	?	22µM*
Cc1ccc(C)c(Cc2c(C)nc3c(C(=O)N4CCOCC4)cnn3c2C)c1	45%	-38%[59 µM]	89µM*	-4%	49%	9%
COc1cccc(NC(=O)CSc2nnc(NC(=O)C3CC3)s2)c1	10%[57 µM]	?	11%	-12%	·	1%
CN(C(=O)c1cccc(NC(=O)Cc2cccc(NC(=O)C3CCCN(C(=O)C4CCC4)C3)c2)c1)C1CCC1 (stereo not given)	90%	·	·	-8%	·	·
CCOc1ccccc1NC(=O)COC(=O)/C=C/c1cccs1	48%	·	·	26%	15%	·
Cc1ccc(NC(=S)Nc2ccc3cn[nH]c3c2)c(C)c1	-11%	?	2%	-11%	-3%	-30%
O=C1c2cccc3c2[C@@H](CCC3)CN1[C@@H]1CN2CCC1CC2	·	-27%[12.7 µM]	3%	·	·	·
COc1ccccc1CCNC(=O)CSc1ccc(-c2ccco2)nn1	47%	28µM*	22µM*	-17%	·	50µM*
Nc1ccccc1Nc1cccc(C(F)(F)F)c1	?	6.3µM*	7%	?	-16%	50µM*
S=c1[nH]nc(COc2ccc(Cl)cc2)n1Cc1ccco1	?	3.5µM*	-4%	?	·	?
COc1ccc(CC(=O)Nc2nnc3n2CCS3)cc1	17%[57 µM]	?	·	56µM*	·	?
Cc1ccc(-n2nc(C)c3c2OC(N)=C(C#N)C3c2ccncc2)cc1 (stereo not given)	1%	45µM*	3%	?	-5%	-11%
COc1cccc(C(=O)N(Cc2ccc(N(C)C)cc2)Cc2ccco2)c1	?	13µM*	·	40µM*	·	22µM*
